Measured values: PubChem BioAssay (EPA / NIEHS)
Several values for one entry are separate records, joined by “and”; a condition that tells them apart may be missing. Identical values can stand only once. A structure can be active in one record and inactive in another. Activity calls are given as the source filed them. Rule for the calls: active = hit-call score of the fitted dose curve at least 0.9, where 1 is the maximum; inactive = score below 0.9.

What was measured:
[1] = ATG_PXRE_CIS: Attagene CIS-FACTORIAL HepG2 Assay for human Pregnane X Receptor Element (PXRE) (AID 2282957); settings: HepG2 Attagene CIS-FACTORIAL PXRE reporter, mRNA; actives raise or lower the signal
Method in brief: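 Bidirectional activity, baselined to DMSO, derived from reporter mRNA fluorescence (RT-PCR plus capillary electrophoresis) in HepG2 cells bearing cis-promoter reporter units, 24 h exposure.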

[2] = ATG_RORE_CIS: Attagene CIS-FACTORIAL HepG2 Assay for human RAR-related Orphan Receptor Element (RORE) (AID 2282959); settings: HepG2 Attagene cis-factorial RORE reporter, mRNA; actives raise or lower the signal
Method in brief: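 Endogenous factor activity at a cis response element is read as reporter transcript levels in HepG2 cells, 24 h post-dose. Transcripts are quantified by RT-PCR with capillary electrophoresis, and data fitted in both directions against DMSO.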

[3] = ATG_Sox_CIS: Attagene CIS-FACTORIAL HepG2 Assay for human SRY-box transcription factor (SOX) (AID 2282960); settings: HepG2 Attagene cis-factorial SOX reporter, mRNA; actives raise or lower the signal
Method in brief: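 Measures mRNA induction of a SOX1-associated reporter in HepG2 after 24 h dosing. Fluorescently labelled RT-PCR fragments are separated by capillary electrophoresis, and gain or loss relative to DMSO control is fitted.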

[4] = biological target: Transcription factor Sp1 (Homo sapiens) (UniProt P08047); assay: ATG_Sp1_CIS: Attagene CIS-FACTORIAL HepG2 Assay for human Specificity Protein 1 (Sp1) (AID 2282961); settings: HepG2 Sp1 cis-reporter transcription, actives raise or lower the signal
Chain of Transcription factor Sp1 (Homo sapiens) (P08047 whole entry, looked up): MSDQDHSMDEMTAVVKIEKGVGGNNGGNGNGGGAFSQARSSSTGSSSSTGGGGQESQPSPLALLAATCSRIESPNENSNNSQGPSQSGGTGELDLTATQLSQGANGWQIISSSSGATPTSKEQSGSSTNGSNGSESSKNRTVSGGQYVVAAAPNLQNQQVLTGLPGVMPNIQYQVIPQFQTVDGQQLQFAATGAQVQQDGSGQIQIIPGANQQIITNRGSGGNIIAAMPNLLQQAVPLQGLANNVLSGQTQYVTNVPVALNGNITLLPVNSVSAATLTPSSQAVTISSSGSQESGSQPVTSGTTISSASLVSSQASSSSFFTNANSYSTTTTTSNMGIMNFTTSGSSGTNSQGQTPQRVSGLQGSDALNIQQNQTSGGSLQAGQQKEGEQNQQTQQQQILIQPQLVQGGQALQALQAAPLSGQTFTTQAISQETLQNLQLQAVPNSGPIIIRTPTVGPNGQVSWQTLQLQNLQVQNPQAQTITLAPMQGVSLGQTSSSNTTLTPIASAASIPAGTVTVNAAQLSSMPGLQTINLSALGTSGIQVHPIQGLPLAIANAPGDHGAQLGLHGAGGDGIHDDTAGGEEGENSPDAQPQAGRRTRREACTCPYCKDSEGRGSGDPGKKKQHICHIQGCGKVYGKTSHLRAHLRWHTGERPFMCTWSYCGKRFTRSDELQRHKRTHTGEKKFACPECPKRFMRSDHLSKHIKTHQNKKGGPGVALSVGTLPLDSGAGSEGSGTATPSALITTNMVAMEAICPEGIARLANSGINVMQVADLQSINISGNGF
Method in brief: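 Cells: HepG2, transiently transfected with cis-regulated multiplexed reporters. Exposure: 24 h. Detection: reporter transcripts amplified, fluorescently labeled, restriction-digested and sized by capillary electrophoresis. Analysis: bidirectional fit relative to DMSO.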

[5] = ATG_SREBP_CIS: Attagene CIS-FACTORIAL HepG2 Assay for human Sterol Regulatory Element Binding (SREBP) (AID 2282962); settings: HepG2 Attagene cis-factorial SREBP reporter, mRNA; actives raise or lower the signal
Method in brief: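 Endogenous factor activity is measured in HepG2 through multiplexed reporter units under cis-element control. Following a 24 h incubation, reporter transcripts are reverse-transcribed, PCR-amplified and sized by capillary electrophoresis; activity is fitted in both directions relative to DMSO.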

[6] = ATG_TA_CIS: Attagene CIS-FACTORIAL HepG2 Assay for human TA Basal Promoter (AID 2282964); settings: HepG2 Attagene CIS-factorial TA basal promoter reporter; actives raise or lower the signal
Method in brief: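 Transient MRTU transfection of HepG2 preceded 24 h compound exposure. Reporter mRNA levels were then read by RT-PCR with capillary electrophoresis, and this background-control endpoint was fitted bidirectionally to DMSO.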

[7] = ATG_TCF_b_cat_CIS: Attagene CIS-FACTORIAL HepG2 Assay for human T-Cell-Factor with beta-catenin (TCF/b-cat) (AID 2282965); settings: HepG2 TCF/beta-catenin cis-reporter transcription, actives raise or lower the signal
Method in brief: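 In this cis-format system, transfected HepG2 cells report endogenous transcription factor activity. Readout after 24 h exposure is reporter transcript abundance from RT-PCR and capillary electrophoresis, analysed for gain or loss of signal versus DMSO.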

[8] = ATG_TAL_CIS: Attagene CIS-FACTORIAL HepG2 Assay for human TAL Basal Promoter (AID 2282966); settings: HepG2 Attagene cis-factorial TAL promoter reporter; actives raise or lower the signal;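 note: background control endpoint measuring basal TAL promoter reporter mRNA not a specific factor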
Method in brief: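 Human hepatoma HepG2 cells, transfected with promoter-regulated reporter units, were treated 24 h. Reporter transcript levels, measured through RT-PCR and capillary electrophoresis, were fitted for gain or loss relative to DMSO.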

[9] = ATG_PPRE_CIS: Attagene CIS-FACTORIAL HepG2 Assay for human Peroxisome Proliferator-activated Response Element (PPRE) (AID 2282958); settings: HepG2 PPRE cis-element reporter, Attagene transcription factor profiling; actives raise or lower the signal
Method in brief: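 In this cell-based multiplex, a PPRE cis element drives a reporter sequence in transiently transfected HepG2 cells. Following 24 h treatment, labeled cDNA amplicons are sized and quantified by capillary electrophoresis, with DMSO defining baseline.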

[10] = biological target: Signal transducer and activator of transcription 3 (Homo sapiens) (UniProt P40763); assay: ATG_STAT3_CIS: Attagene CIS-FACTORIAL HepG2 Assay for human Signal Transducer and Activator of Transcription 3 (STAT3) (AID 2282963); settings: HepG2, Attagene cis-factorial STAT3 reporter transcription; actives raise or lower the signal
Chain of Signal transducer and activator of transcription 3 (Homo sapiens) (P40763 whole entry, looked up): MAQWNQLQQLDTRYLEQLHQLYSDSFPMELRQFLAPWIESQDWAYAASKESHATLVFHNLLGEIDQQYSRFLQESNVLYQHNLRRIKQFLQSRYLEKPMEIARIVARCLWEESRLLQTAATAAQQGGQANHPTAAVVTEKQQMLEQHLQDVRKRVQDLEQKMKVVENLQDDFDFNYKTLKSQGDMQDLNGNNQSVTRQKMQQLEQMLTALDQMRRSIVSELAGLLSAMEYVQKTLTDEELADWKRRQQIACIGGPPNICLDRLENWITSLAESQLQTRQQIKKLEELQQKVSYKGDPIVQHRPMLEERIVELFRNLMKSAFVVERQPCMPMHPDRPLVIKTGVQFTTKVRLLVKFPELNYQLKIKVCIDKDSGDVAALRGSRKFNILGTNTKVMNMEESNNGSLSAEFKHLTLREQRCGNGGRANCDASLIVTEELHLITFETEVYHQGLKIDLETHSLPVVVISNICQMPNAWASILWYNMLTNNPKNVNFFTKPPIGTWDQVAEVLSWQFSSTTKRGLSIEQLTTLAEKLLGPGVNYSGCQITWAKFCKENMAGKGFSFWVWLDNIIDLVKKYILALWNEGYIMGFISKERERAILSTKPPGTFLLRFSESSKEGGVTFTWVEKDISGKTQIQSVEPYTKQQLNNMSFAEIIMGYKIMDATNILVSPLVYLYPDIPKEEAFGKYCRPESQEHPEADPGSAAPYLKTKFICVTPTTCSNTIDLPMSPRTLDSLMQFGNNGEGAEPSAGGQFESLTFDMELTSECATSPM
Method in brief: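 HepG2, MRTU-transfected, 24 h dosing. RNA → RT → PCR → FAM label → HpaI → CE. Bidirectional fit vs DMSO.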

## Cc1cc(Cc2ccc(N)c(C)c2)ccc1N
[1]
  outcome: inactive
[2]
  outcome: inactive
[3]
  outcome: inactive
[4]
  outcome: inactive
[5]
  AC50: 12.9 µM (active)
[6]
  outcome: inactive
[7]
  outcome: inactive
[8]
  outcome: inactive

## Cc1ccc(-c2cc(C(F)(F)F)nn2-c2ccc(S(N)(=O)=O)cc2)cc1
[1]
  AC50: 2.58 µM (active)
[9]
  outcome: inactive
[3]
  outcome: inactive
[4]
  outcome: inactive
[5]
  outcome: inactive
[10]
  outcome: inactive
[6]
  outcome: inactive
[7]
  outcome: inactive
[8]
  outcome: inactive

## CC(C)OC(=O)C(C)(C)Oc1ccc(C(=O)c2ccc(Cl)cc2)cc1
[1]
  AC50: 12.3 µM (active)
[2]
  AC50: 27.5 µM (active)
[3]
  outcome: inactive
[5]
  outcome: inactive
[10]
  outcome: inactive
[6]
  AC50: 22.6 µM (active)
[7]
  outcome: inactive
[8]
  outcome: inactive

## CC(=O)[C@@]1(O)CC[C@H]2[C@@H]3CCC4=CC(=O)CC[C@]4(C)[C@H]3CC[C@@]21C
[1]
  outcome: inactive
[2]
  outcome: inactive
[3]
  outcome: inactive
[4]
  outcome: inactive
[5]
  AC50: 11.1 µM (active)
  outcome: inactive
[6]
  outcome: inactive
[8]
  outcome: inactive

## Nc1nc(Cl)nc2c1ncn2[C@H]1C[C@H](O)[C@@H](CO)O1
[1]
  outcome: inactive
[2]
  outcome: inactive
[3]
  outcome: inactive
[4]
  outcome: inactive
[5]
  outcome: inactive
[10]
  outcome: inactive
[6]
  outcome: inactive
[8]
  outcome: inactive

## Cc1occc(=O)c1O
[1]
  outcome: inactive
[2]
  outcome: inactive
[3]
  outcome: inactive
[5]
  outcome: inactive
[10]
  outcome: inactive
[6]
  outcome: inactive
[8]
  outcome: inactive

## Nc1nc(=S)c2[nH]cnc2[nH]1
[1]
  AC50: 100 µM (active)
[2]
  outcome: inactive
[3]
  outcome: inactive
[5]
  outcome: inactive
[10]
  outcome: inactive
[6]
  outcome: inactive
[7]
  outcome: inactive
[8]
  outcome: inactive

## Cc1ccc(C(C)(C)C)c(O)c1
[1]
  AC50: 25 µM (active)
[2]
  outcome: inactive
[3]
  AC50: 154 µM (active)
[4]
  AC50: 100 µM (active)
[5]
  AC50: 161 µM (active)
[10]
  outcome: inactive
[6]
  outcome: inactive
[8]
  outcome: inactive

## CC(=O)O
[1]
  outcome: inactive
[3]
  outcome: inactive
[4]
  outcome: inactive
[5]
  outcome: inactive
[6]
  outcome: inactive
[7]
  outcome: inactive
[8]
  outcome: inactive

## COC(=O)[C@H]1[C@H]2C[C@@H]3c4[nH]c5cc(OC)ccc5c4CCN3C[C@H]2C[C@@H](OC(=O)c2cc(OC)c(OC)c(OC)c2)[C@@H]1OC
[9]
  outcome: inactive
[2]
  outcome: inactive
[3]
  outcome: inactive
[4]
  outcome: inactive
[5]
  AC50: 3.96 µM (active)
[10]
  outcome: inactive
[6]
  outcome: inactive
[8]
  outcome: inactive

## CN(C)C(=O)NC1(c2ccccc2)CCN(CC[C@@]2(c3ccc(F)c(F)c3)CN(C(=O)c3ccccc3)CCO2)CC1
[1]
  AC50: 2.43 µM (active)
[9]
  outcome: inactive
[3]
  outcome: inactive
[4]
  outcome: inactive
[5]
  AC50: 26.8 µM (active)
[10]
  outcome: inactive
[6]
  outcome: inactive
[7]
  AC50: 100 µM (active)
[8]
  outcome: inactive

## CC(=O)CC(c1ccccc1)c1c(O)c2ccccc2oc1=O (stereo unspecified)
[1]
  AC50: 59.1 µM (active) and 59.7 µM (active)
[2]
  outcome: inactive
[3]
  outcome: inactive
[5]
  outcome: inactive
[10]
  outcome: inactive
[6]
  outcome: inactive
[8]
  outcome: inactive

## CCCCC(CC)COC(=O)CCCCCCCC(=O)OCC(CC)CCCC (stereo unspecified)
[1]
  outcome: inactive
[3]
  outcome: inactive
[4]
  outcome: inactive
[5]
  outcome: inactive
[10]
  outcome: inactive
[6]
  outcome: inactive
[8]
  outcome: inactive

## CC(=O)S[C@H](C(=O)N[C@H]1Cc2ccccc2[C@H]2CCC[C@@H](C(=O)O)N2C1=O)C(C)C
[1]
  AC50: 40.9 µM (active)
[2]
  outcome: inactive
[3]
  outcome: inactive
[4]
  outcome: inactive
[5]
  outcome: inactive
[10]
  outcome: inactive
[6]
  outcome: inactive
[8]
  outcome: inactive

## CCc1cc(C2=C(C(=O)O)N(c3ccccc3C(F)(F)F)S(=O)(=O)c3ccccc32)cc2c1OCO2
[1]
  AC50: 2.14 µM (active)
[2]
  outcome: inactive
[3]
  outcome: inactive
[5]
  AC50: 26.6 µM (active)
[10]
  outcome: inactive
[6]
  outcome: inactive
[7]
  AC50: 122 µM (active)
[8]
  outcome: inactive

## CC(C)(O)c1ccc(CNC(=O)c2cccnc2Oc2ccc(F)cc2)cc1
[1]
  AC50: 7.12 µM (active)
[2]
  outcome: inactive
[3]
  outcome: inactive
[5]
  AC50: 44.6 µM (active)
[6]
  outcome: inactive
[8]
  outcome: inactive

## CC(=O)OCC(COC(C)=O)OC(C)=O
[1]
  outcome: inactive
[9]
  outcome: inactive
[2]
  outcome: inactive
[3]
  outcome: inactive
[5]
  outcome: inactive
[6]
  outcome: inactive
[8]
  outcome: inactive

## O=C(N[C@@H](c1ccccc1)[C@@H]1CCCCN1)c1cccc(C(F)(F)F)c1Cl
[1]
  AC50: 8.23 µM (active)
[9]
  outcome: inactive
[2]
  outcome: inactive
[3]
  AC50: 33 µM (active)
[5]
  AC50: 8.09 µM (active)
[6]
  outcome: inactive
[8]
  outcome: inactive

## CCCCc1nc2cccnc2n1Cc1ccc(-c2ccccc2-c2nnn[nH]2)cc1
[1]
  AC50: 27.2 µM (active)
[2]
  outcome: inactive
[3]
  outcome: inactive
[5]
  outcome: inactive
[6]
  outcome: inactive
[7]
  outcome: inactive
[8]
  outcome: inactive

## NCCOCCOCCN
[1]
  outcome: inactive
[2]
  outcome: inactive
[3]
  outcome: inactive
[4]
  outcome: inactive
[5]
  outcome: inactive
[10]
  outcome: inactive
[6]
  outcome: inactive
[8]
  outcome: inactive

## Cc1c(C)c2c(c(C)c1O)CCC(C)(COc1ccc(CC3SC(=O)NC3=O)cc1)O2 (stereo unspecified)
[1]
  AC50: 2.01 µM (active)
[3]
  outcome: inactive
[5]
  AC50: 1.6 µM (active)
[10]
  outcome: inactive
[6]
  outcome: inactive
[8]
  outcome: inactive

## C#CC(O)C(CC)CCCC (stereo unspecified)
[1]
  AC50: 15 µM (active)
[2]
  outcome: inactive
[3]
  outcome: inactive
[4]
  AC50: 154 µM (active)
[5]
  outcome: inactive
[10]
  outcome: inactive
[6]
  outcome: inactive
[7]
  AC50: 67.9 µM (active)
[8]
  outcome: inactive

## O=C1OC(c2ccc(O)cc2)(c2ccc(O)cc2)c2ccccc21
[1]
  outcome: inactive
[2]
  AC50: 26.7 µM (active)
[3]
  outcome: inactive
[5]
  AC50: 27.6 µM (active)
[6]
  AC50: 27.7 µM (active)
[8]
  AC50: 46.8 µM (active)

## CC(C)c1cccc(C(C)C)c1NC(=O)NS(=O)(=O)c1cc(C(C)(C)O)co1
[1]
  AC50: 16.7 µM (active)
[2]
  outcome: inactive
[3]
  outcome: inactive
[5]
  outcome: inactive
[10]
  outcome: inactive
[6]
  outcome: inactive
[8]
  outcome: inactive
